20 compounds from PubChem BioAssay (NCI) can be followed below.

The panel holds about 79,000 compounds, 15% with a hit somewhere; the sample as a whole holds those more often. Unmarked numbers belong to inactive results. The source made the active and inactive calls. Cut-off read from the data, not from the text of the source: active = growth inhibition above about 70%; inactive = the rest.

A short description of assay [1]: NCI Yeast Anticancer Drug Screen. Data for the rad50 strain (AID 155).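 Note: 0% = growth of vehicle-only cultures of the same strain.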 The conditions noted are these: S. cerevisiae rad50 strain growth inhibition; at 50.0 µM; active compounds read high. In outline:
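Compounds were tested on a yeast strain with an engineered DNA damage repair alteration; the reported value is growth inhibition normalised to vehicle treatment.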

Assay [2] can be described thus: NCI Yeast Anticancer Drug Screen. Data for the mec2-1 strain (AID 157). The conditions noted are these: S. cerevisiae mec2-1 strain, at 50.0 µM, active compounds read high. In outline:
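Test agents were screened against the mec2-1 yeast strain, with defined DNA repair or cell cycle alteration. Growth was scored as inhibition against vehicle-only controls.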

A short description of assay [3]: NCI Yeast Anticancer Drug Screen. Data for the sgs1 mgt1 strain (AID 161).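 Note: 0% = growth of cultures given vehicle only.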 The conditions noted are these: S. cerevisiae sgs1 mgt1 strain, at 50.0 µM, active compounds read high. The gist of the method: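 Genetically altered yeast, compound exposure, growth inhibition relative to vehicle.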
Assay [4] in a line: NCI Yeast Anticancer Drug Screen. Data for the cln2 rad14 strain (AID 165).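 Note: 0% = growth equal to vehicle treated cultures.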 The conditions noted are these: S. cerevisiae cln2 rad14 strain, at 50.0 µM, active compounds read high. In outline:
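Growth of compound-exposed yeast (cln2 rad14 genotype) measured and expressed as inhibition relative to vehicle.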

Assay [5] is described as follows: NCI Yeast Anticancer Drug Screen. Data for the bub3 strain (AID 167). The conditions noted are these: S. cerevisiae bub3 mutant strain, at 50.0 µM, active compounds read high. In outline:
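Growth of a checkpoint-deficient yeast mutant is measured after compound exposure. Values represent inhibition relative to vehicle.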

The nature of assay [6]: NCI Yeast Anticancer Drug Screen. Data for the mlh1 rad18 strain (AID 175). The conditions noted are these: S. cerevisiae mlh1 rad18 strain growth inhibition; at 50.0 µM; active compounds read high. The gist of the method: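 In this whole-cell yeast screen, a strain with altered DNA damage repair is challenged with compound, and its growth is measured against matched vehicle-treated controls.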

As to `COc1cc(C(CC(=O)O)CC(=O)O)cc(OC)c1OC`, the growth inhibition in assay [1] is -2.45%; in assay [2] it was -8.8%; in assay [3] it was 25.4%; in assay [4], 7.05%; in assay [5] it was 15.6%; in assay [6] it was 12.6%.
`COC(=O)c1c(C)c(C)cc(C)c1C`: the growth inhibition in assay [1] is -0.9%; in assay [2] it was -13.2%; in assay [3], -4.1%; in assay [4] it was 11.7%; in assay [5], -7.1%; in assay [6], -9.5%.
Take `C#CN1C(=O)c2c(c(-c3ccccc3)c(-c3ccc(Oc4ccc(-c5c(-c6ccccc6)c6c(c(-c7ccccc7)c5-c5ccccc5)C(=O)N(C#C)C6=O)cc4)cc3)c(-c3ccccc3)c2-c2ccccc2)C1=O`: the growth inhibition was 7.25% in assay [1]; 10.1% in assay [2]; 1.9% in assay [3]; 10.3% in assay [4]; 1.4% in assay [5]; 15.2% in assay [6].
In the case of `COCCCN1COCC(COc2ccc(Cl)cc2)OC1` (stereo not given), the growth inhibition is -17.9% in assay [1]; -35% in assay [2]; -32.2% in assay [3]; -23.2% in assay [4]; -36.6% in assay [5]; -27.9% in assay [6].
In the case of `O=C(O)CC(SSCc1ccccc1)C(=O)O` (stereo not given), the growth inhibition in assay [1] is 5.1%; in assay [2], 16.6%; in assay [3] it was -4.15%; in assay [4], -12.2%; in assay [5], 12.7%; in assay [6], 20.8%.
For the compound `O=C1C(=Cc2ccc(Cl)c(Cl)c2)C([O-])=C([P+](c2ccccc2)(c2ccccc2)c2ccccc2)C([O-])=C1[P+](c1ccccc1)(c1ccccc1)c1ccccc1`, the growth inhibition in assay [1] was -4.6%; in assay [2], -44.6%; in assay [3], -7.05%; in assay [4], 5.15%; in assay [5], -21.9%; in assay [6], -19.6%.
As for `COc1ccc2nc(C)c3c(c2c1)C(=O)N(CCCN1CCN(CCCN2C(=O)c4c(C)nc5ccc(OC)cc5c4C2=O)CC1)C3=O`, the growth inhibition in assay [1] is 0.6%; in assay [2], 9.4%; in assay [3] it was -7.5%; in assay [4], -25.4%; in assay [5] it was 2.15%; in assay [6], 36.5%.
Consider `CCOC(Nc1ccccc1[N+](=O)[O-])C(=O)c1ccccc1` (stereo not given), for which the growth inhibition was 21.4% in assay [1]; 8.05% in assay [2]; 1.35% in assay [3]; 28.7% in assay [4]; 24.4% in assay [5]; 12.7% in assay [6].
With `COc1nc(N=P(c2ccccc2)(c2ccccc2)c2ccccc2)cc(=O)[nH]1`, the growth inhibition in assay [1] is 4.3%; in assay [2], 1.6%; in assay [3], 26.9%; in assay [4] it was 27.7%; in assay [5], 21.9%; in assay [6], 4.65%.
Consider `CSCCC(NCc1c(O)ccc2c(C)cc(=O)oc12)C(=O)O` (stereo not given), for which the growth inhibition was 16.5% in assay [1]; 0.85% in assay [2]; 14% in assay [3]; 25.9% in assay [4]; -1.05% in assay [5]; 26.7% in assay [6].
Turning to `c1ccc2c(c1)cnc1c3ccccc3ccc21`, the growth inhibition was 10.1% in assay [1]; -7.85% in assay [2]; -8.6% in assay [3]; -21.9% in assay [4]; 6.85% in assay [5]; -0.5% in assay [6].
Consider `BrCc1ccc(C[P+](c2ccccc2)(c2ccccc2)c2ccccc2)cc1`, for which the growth inhibition in assay [1] is 26.3%; in assay [2] it was 15.3%; in assay [3], 16.2%; in assay [4] it was 7%; in assay [5], 29.2%; in assay [6] it was 28.4%.
As to `OCC12CCCC(OC1)O2` (stereo not given), the growth inhibition is -8.6% in assay [1]; -14.7% in assay [2]; -25.9% in assay [3]; 0.2% in assay [4]; 13.8% in assay [5]; -4.65% in assay [6].
For `O=C(CCBr)OCc1ccccc1`, the growth inhibition in assay [1] is -12.5%; in assay [2], -7.45%; in assay [3], 1.1%; in assay [4] it was -20.8%; in assay [5], -26.2%; in assay [6], 25%.
As to `N#Cc1ccc(-c2nc3ccc(Cl)cc3[nH]2)cc1`, the growth inhibition is -47.9% in assay [1]; -31% in assay [2]; -13.7% in assay [3]; 6.7% in assay [4]; -30.9% in assay [5]; -21.9% in assay [6].
In the case of `CCc1ccc[n+](CCc2c[nH]c3ccccc23)c1`, the growth inhibition in assay [1] is -13%; in assay [2], -0.45%; in assay [3], -10%; in assay [4] it was 1.35%; in assay [5], 1.35%; in assay [6], -10.5%.
Consider `CCC1OC(=O)C(CC)OC1=O` (stereo not given), for which the growth inhibition is -5.75% in assay [1]; -20.2% in assay [2]; -25.6% in assay [3]; -2.05% in assay [4]; -28.9% in assay [5]; -24.4% in assay [6].
Take `COc1ccc(N(C(=O)Nc2ccc(Cl)c(Cl)c2)c2ccccc2)cc1`: the growth inhibition is -32.1% in assay [1]; -28.4% in assay [2]; -19.2% in assay [3]; -1.45% in assay [4]; 14.3% in assay [5]; -10.4% in assay [6].
In the case of `O=C(O)C1CCC2SC(F)(F)C(F)(F)C2C1` (stereo not given), the growth inhibition in assay [1] was -4.05%; in assay [2], 12.2%; in assay [3], 2.65%; in assay [4] it was 12.5%; in assay [5], 8.55%; in assay [6], 11.6%.
As to `O=S(=O)(Cc1ccccc1)CC(Br)CBr` (stereo not given), the growth inhibition was 82.9% (active) in assay [1]; 97.2% (active) in assay [2]; 96.1% (active) in assay [3]; 27.4% in assay [4]; 95.2% (active) in assay [5]; 97.2% (active) in assay [6].
